According to PubChem BioAssay (NCATS):
Records with an inconclusive call do not appear. The source made the active and inactive calls. Unless noted, the call rests on the fitted dose curve; in most records, active means well fitted curve in the direction sought with a large enough effect; inconclusive means small, poorly fitted or top-dose-only effect, or another doubt; inactive means no such curve, though single readings can be large; an effect the other way counts as inactive or inconclusive.

How the values were obtained:
[1] = qHTS assay for measurement of the activity of small molecule inhibitors on Zika virus induced Caspase-3 activity in human iPSC derived neural progenitor cells (hNPCs) (AID 1224857); further: nearly all actives have a fitted effect of over 65% in size
Procedure, shortened: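 Caspase-3/7 induction by a 6-hour ZIKV infection was quantified with a luminescent Caspase-Glo 3/7 reagent incubated 30 minutes at room temperature. Compounds were preincubated with hNPCs for 1 hour; inhibition was calculated against uninfected and infected control wells.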

[2] = qHTS assay for measurement of the activity of small molecule inhibitors on Zika virus induced Caspase-3 activity in human astrocytoma cells (AID 1224859)
Procedure, shortened: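 In SNB-19 cells plated at 250 cells/well and grown 16-20 h, compounds were applied 1 h before ZIKV (2 FFU/cell). Six hours later caspase-3/7 luminescence was recorded.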

[3] = qHTS assay to identify small molecule inhibitors of chordoma cells - UCH-1 (AID 1259355); further: nearly all actives have a fitted effect of over 55% in size
Procedure, shortened: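 Seed 800 cells per well; incubate overnight at 37 C, 5% CO2. Add test compounds (15 concentrations), then the auranofin–topoisomerase-agent combination. Incubate 48hr, add CellTiter-Glo, wait 30min, read luminescence.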

[4] = qHTS assay to identify small molecule inhibitors of chordoma cells - UCH-2 (AID 1259356); further: series mostly up to about 46 µM
[5] = NS1 protein of Zika virus - qHTS assay to identify small molecule inhibitors in human HEK 293 cells (AID 1347053); further: series mostly up to about 46 µM; nearly all actives have a fitted effect of over 55% in size
Procedure, shortened: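 HEK 293 cells, seeded 20 h at 37 C, were pretreated with compound 1 h, then infected with ZIKV MR766 (MOI = 0.5) for 24 h. NS1 was read by TR-FRET with two anti-NS1 antibodies, normalized to uninfected and infected wells.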

[6] = P-glycoprotein substrates identified in KB-8-5-11 adenocarcinoma cell line, qHTS therapeutic library screen (AID 1346987); further: nearly all actives have a fitted effect of over 65% in size; further: potency means the concentration at half of the fitted maximal effect
Procedure, shortened: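 KB-8-5-11, a colchicine-selected P-gp-overexpressing KB-3-1 subline, was grown without colchicine for the assay. Cells were seeded at 500 cells/well, dosed in concentration-response and incubated 72 h at 37 degree C, 5% CO2. Viability was read by CellTiter-Glo luminescence.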

[7] = Natriuretic polypeptide receptor (hNpr1) antagonism - Pilot counterscreen GloSensor control cell line (AID 1347045; calls by dose curve; further: series mostly up to about 38 µM)
Procedure, shortened: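 HEK293 cGMP GloSensor cells preloaded 2 h with 2% GloSensor reagent, then compound 30 min before baseline luminescence read. Stimulated with 50 uM sodium nitroprusside, 20 min at room temperature, then read again; counterscreen for Npr1 antagonism.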

[8] = target: Atrial natriuretic peptide receptor 1 (Homo sapiens) (UniProt P16066); assay: Natriuretic polypeptide receptor (hNpr1) antagonism - Pilot screen (AID 1347049; calls by dose curve;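 further: agonist-evoked cGMP luminescence read 20 min after hNppA addition; series mostly up to about 58 µM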)
Atrial natriuretic peptide receptor 1 (Homo sapiens), sequence (P16066 whole entry, looked up): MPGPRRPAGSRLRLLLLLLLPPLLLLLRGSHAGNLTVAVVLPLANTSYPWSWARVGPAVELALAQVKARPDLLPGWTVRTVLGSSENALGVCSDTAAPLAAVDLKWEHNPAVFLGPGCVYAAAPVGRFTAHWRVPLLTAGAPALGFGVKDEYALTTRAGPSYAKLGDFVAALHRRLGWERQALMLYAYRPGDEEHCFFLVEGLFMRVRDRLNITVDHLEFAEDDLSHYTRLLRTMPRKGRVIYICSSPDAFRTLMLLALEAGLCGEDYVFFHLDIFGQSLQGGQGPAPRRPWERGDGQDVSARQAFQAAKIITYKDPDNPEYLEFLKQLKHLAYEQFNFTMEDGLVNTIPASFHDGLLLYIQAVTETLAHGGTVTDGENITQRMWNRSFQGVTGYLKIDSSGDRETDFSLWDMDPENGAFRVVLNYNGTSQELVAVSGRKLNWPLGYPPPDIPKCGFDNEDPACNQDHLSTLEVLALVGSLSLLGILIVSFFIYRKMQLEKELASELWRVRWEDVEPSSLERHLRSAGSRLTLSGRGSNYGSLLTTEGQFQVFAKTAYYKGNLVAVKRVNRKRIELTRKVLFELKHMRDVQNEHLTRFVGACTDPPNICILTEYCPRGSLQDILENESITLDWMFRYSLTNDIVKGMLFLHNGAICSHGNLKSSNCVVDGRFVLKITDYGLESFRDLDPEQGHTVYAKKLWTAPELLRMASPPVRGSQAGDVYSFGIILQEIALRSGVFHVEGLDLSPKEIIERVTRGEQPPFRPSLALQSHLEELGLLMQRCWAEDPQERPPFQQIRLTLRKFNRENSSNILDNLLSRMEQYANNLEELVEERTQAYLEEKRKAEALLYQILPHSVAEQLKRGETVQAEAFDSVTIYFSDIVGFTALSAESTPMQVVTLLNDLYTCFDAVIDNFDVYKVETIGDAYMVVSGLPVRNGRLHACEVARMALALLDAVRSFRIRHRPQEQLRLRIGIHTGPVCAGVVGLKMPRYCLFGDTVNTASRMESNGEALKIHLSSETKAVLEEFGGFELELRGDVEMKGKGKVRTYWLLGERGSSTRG
Procedure, shortened: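 Readout is cGMP-driven firefly luciferase luminescence in HEK293 cells carrying hNpr1 and a PDE5-domain GloSensor, read before and 20 min after 0.1 nM hNppA stimulation. Cells had 2% substrate reagent for 2 h and test compound for 30 min.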

[9] = target: Atrial natriuretic peptide receptor 2 (Homo sapiens) (UniProt P20594); assay: Natriuretic polypeptide receptor (hNpr2) antagonism - Pilot subtype selectivity assay (AID 1347050; calls by dose curve)
Atrial natriuretic peptide receptor 2 (Homo sapiens), sequence (P20594 whole entry, looked up): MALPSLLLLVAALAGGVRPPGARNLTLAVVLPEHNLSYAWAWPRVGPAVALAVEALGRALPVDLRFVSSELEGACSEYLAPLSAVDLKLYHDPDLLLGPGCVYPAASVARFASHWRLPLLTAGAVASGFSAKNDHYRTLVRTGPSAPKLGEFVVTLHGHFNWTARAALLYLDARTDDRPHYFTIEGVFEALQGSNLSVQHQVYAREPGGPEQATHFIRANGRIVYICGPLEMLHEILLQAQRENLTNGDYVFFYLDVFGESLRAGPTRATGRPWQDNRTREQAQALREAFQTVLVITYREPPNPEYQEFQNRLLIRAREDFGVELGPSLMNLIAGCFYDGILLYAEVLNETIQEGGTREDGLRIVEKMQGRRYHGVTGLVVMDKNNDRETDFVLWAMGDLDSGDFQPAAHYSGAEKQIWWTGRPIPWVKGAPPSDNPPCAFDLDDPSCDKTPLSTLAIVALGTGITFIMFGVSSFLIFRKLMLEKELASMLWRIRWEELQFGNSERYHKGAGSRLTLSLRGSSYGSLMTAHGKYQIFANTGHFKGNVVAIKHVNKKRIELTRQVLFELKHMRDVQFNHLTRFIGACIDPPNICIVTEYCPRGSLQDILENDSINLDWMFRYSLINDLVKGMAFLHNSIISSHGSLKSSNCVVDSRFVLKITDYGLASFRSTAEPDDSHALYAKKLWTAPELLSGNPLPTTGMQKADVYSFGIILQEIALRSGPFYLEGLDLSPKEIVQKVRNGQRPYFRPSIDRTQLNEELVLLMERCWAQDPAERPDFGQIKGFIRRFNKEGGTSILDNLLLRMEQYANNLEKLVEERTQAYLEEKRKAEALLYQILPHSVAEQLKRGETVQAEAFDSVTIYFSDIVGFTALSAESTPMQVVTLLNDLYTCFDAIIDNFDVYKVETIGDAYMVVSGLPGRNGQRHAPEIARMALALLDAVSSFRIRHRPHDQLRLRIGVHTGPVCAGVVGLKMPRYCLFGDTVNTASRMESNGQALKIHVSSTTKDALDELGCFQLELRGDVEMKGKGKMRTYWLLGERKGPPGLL
Procedure, shortened: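 Pilot selectivity screen against hNpr2: HEK293 cGMP-sensor cells are treated with LOPAC1280 compounds, then with hNppC peptide at 1 nM final. The cGMP-driven luminescence change over 20 min at room temperature is the read-out.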

[10] = target: Tyrosine-protein phosphatase non-receptor type substrate 1 (Homo sapiens) + Leukocyte surface antigen CD47 (Homo sapiens) (UniProt P78324+Q08722); assay: CD47-SIRPalpha protein protein interaction - LANCE assay qHTS validation (AID 1347057; active means well fitted curve in the direction sought with a large enough effect in the signal ratio, with a control signal flat, not every such curve was filed as active; the % refers to the signal ratio; further: series mostly up to about 38 µM)
Tyrosine-protein phosphatase non-receptor type substrate 1 (Homo sapiens) + Leukocyte surface antigen CD47 (Homo sapiens), sequence (P78324 whole entry, looked up): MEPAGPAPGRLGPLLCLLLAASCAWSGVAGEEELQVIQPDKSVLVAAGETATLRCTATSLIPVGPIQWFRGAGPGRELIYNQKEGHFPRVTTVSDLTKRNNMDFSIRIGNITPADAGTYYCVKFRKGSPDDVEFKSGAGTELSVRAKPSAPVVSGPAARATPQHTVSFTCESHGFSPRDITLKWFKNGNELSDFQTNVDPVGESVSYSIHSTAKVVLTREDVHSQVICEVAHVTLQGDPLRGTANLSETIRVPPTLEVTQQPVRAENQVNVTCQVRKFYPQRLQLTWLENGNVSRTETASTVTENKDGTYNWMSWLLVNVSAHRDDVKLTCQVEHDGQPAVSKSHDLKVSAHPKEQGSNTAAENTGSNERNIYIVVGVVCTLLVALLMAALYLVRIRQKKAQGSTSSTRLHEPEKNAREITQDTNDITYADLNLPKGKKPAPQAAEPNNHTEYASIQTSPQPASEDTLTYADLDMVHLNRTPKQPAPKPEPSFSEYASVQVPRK
Tyrosine-protein phosphatase non-receptor type substrate 1 (Homo sapiens) + Leukocyte surface antigen CD47 (Homo sapiens), sequence (Q08722 whole entry, looked up): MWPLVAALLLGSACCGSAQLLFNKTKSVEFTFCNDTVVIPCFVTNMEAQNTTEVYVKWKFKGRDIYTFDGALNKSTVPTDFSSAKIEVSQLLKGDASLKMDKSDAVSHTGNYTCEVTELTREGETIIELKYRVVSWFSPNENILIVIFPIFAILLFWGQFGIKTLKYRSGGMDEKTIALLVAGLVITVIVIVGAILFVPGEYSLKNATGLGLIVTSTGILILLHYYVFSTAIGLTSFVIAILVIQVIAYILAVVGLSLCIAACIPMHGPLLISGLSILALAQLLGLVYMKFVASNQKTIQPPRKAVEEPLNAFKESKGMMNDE
Procedure, shortened: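 First, His-tagged CD47 and Eu-labelled anti-His antibody met the compound for 30 min; next, site-specifically biotinylated SIRPalpha was added for 30 min; finally streptavidin-APC was added before reading the TR-FRET ratio.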

Measured: Potency

CCN(CC)C(=O)N1CCN(C)CC1
inactive: [1] | [2] | [3] | [4] | [5]

OC[C@@H](O)[C@@H](O[C@@H]1O[C@H](CO)[C@H](O)[C@H](O)[C@H]1O)[C@H](O)[C@@H](O)CO
inactive: [1] | [2] | [3] | [4] | [5]

O=C(Nc1ccc(Oc2ccc(Cl)cc2)c(Cl)c1)c1cc(I)cc(I)c1O
inactive: [1] | [2] | [3] | [4] | [5]

Clc1ccc2c(c1)CCc1cccnc1C2=C1CCNCC1
inactive: [1] | [2] | [3] | [4] | [5]

CCOC(=O)/C=C(C)/C=C/C=C(C)/C=C/c1c(C)cc(OC)c(C)c1C
inactive: [1] | [2] | [3] | [4] | [5]

NCCc1ccn[nH]1
inactive: [1] | [2] | [3] | [4] | [5]

COc1cc(N)c(Cl)cc1C(=O)NC1CCN(CCCOc2ccc(F)cc2)CC1OC (configuration not stated)
inactive: [1] | [2] | [3] | [4] | [5]

CCCCOc1cc(C(=O)NCCN(CC)CC)c2ccccc2n1
inactive: [1] | [2] | [3] | [4] | [6] | [5]

C#C[C@]1(O)CC[C@H]2[C@@H]3CCc4cc(OC5CCCC5)ccc4[C@H]3CC[C@@]21C
inactive: [1] | [2] | [3] | [4] | [5]

COc1cc2c(cc1OC)C(C(C(=O)N(CCc1ccc(OC)c(OC)c1OC)CCc1ccc(OC)c(OC)c1OC)c1ccccc1)=NCC2 (configuration not stated)
active: [6] 9.2 µM
inactive: [1] | [2] | [3] | [4] | [5]

c1ccc(-c2ccc(C(c3ccccc3)n3ccnc3)cc2)cc1 (configuration not stated)
inactive: [1] | [2] | [3] | [4] | [5]

Cc1c(C)n(CCN(C)C)c2ccc(C(=O)OCCN(C)C)cc12
inactive: [1] | [2] | [3] | [4] | [5]

C#C[C@]1(OC(C)=O)CC[C@H]2[C@@H]3CCC4=C[C@@H](OC(C)=O)CC[C@@H]4[C@H]3CC[C@@]21C
inactive: [1] | [2] | [3] | [4] | [5]

CC[C@H](C)C(=O)O[C@H]1CCC=C2C=C[C@H](C)[C@H](CC[C@@H]3C[C@@H](O)CC(=O)O3)[C@H]21
not listed: [6]
inactive: all other assays above

CN=C(NC#N)NCCSCc1csc(N=C(N)N)n1
inactive: [1] | [2] | [3] | [4] | [6] | [5]

C/C=C/c1ccc(OC)cc1
inactive: [1] | [2] | [3] | [4] | [6] | [5]

COc1ccc(/C=C/C(=O)c2ccc(OC)cc2OC)cc1
inactive: [1] | [2] | [3] | [4] | [5]

O=S1(=O)c2cccc3cccc(c23)N1CCCN1CCN(c2ccc(F)cc2)CC1
inactive: [1] | [2] | [3] | [4] | [5]

CCCCCCCCCCCCCCNCCO
inactive: [1] | [2] | [3] | [4] | [5]

O=C(Nc1ccc(Cl)c(Cl)c1)C1CC1
inactive: [1] | [2] | [3] | [4] | [5]

c1ccc(OCc2ccc(CCCN3CCOCC3)cc2)cc1
inactive: [1] | [2] | [3] | [4] | [5]

O=C(COc1ccc(Cl)cc1)N1CCN(Cc2ccc3c(c2)OCO3)CC1
inactive: [1] | [2] | [3] | [4] | [5]

NC(=O)c1cc[n+](CC2=C(C(=O)[O-])N3C(=O)[C@@H](NC(=O)Cc4cccs4)[C@H]3SC2)cc1
inactive: [1] | [2] | [3] | [4] | [5]

CC(=O)c1ccc2c(c1)N(CCCN1CCC(CCO)CC1)c1ccccc1S2
inactive: [1] | [2] | [3] | [6] | [5]

CO/N=C1\CN(c2nc3c(cc2F)c(=O)c(C(=O)O)cn3C2CC2)CC1CN (configuration not stated)
inactive: [1] | [2] | [3] | [4] | [5]

CCN(CCCc1ccccc1)CCCc1ccccc1
inactive: [1] | [2] | [3] | [4] | [5]

O=C(CCCN1CCC(O)(c2ccc(Br)cc2)CC1)c1ccc(F)cc1
inactive: [1] | [2] | [3] | [4] | [5]

C[C@@H](CN(C)C)CN1c2ccccc2Sc2ccccc21
inactive: [1] | [2] | [3] | [4] | [5]

CCC(C(=O)OCCN(CC)CC)c1ccccc1 (configuration not stated)
inactive: [1] | [2] | [3] | [6] | [5]

CC(Cc1cccc(C(F)(F)F)c1)NCCOC(=O)c1ccccc1 (configuration not stated)
inactive: [1] | [2] | [3] | [4] | [5]

C#C[C@]1(O)CC[C@H]2[C@@H]3CCC4=CC(=O)CC[C@@H]4[C@H]3CC[C@@]21C
inactive: [1] | [2] | [3] | [4] | [5]

O=C1CCC(c2ccc(-n3ccnc3)cc2)=NN1
active: [6] 1.46 µM
not listed: [4]
inactive: all other assays above
